SMILES strings stand for the structures. Records with an inconclusive call do not appear. Values without a mark were called inactive. The source made the active and inactive calls. Unless noted, calls come from the whole dose curve; as a rule, active = well fitted curve in the direction sought with a large enough effect in the repeat runs; inconclusive = weak or mixed curves; inactive = no such curve, though single readings can be large; an effect the other way counts as inactive or inconclusive.

The text below walks through data of PubChem BioAssay (Tox21).

A short description of assay [1]: qHTS assay to identify small molecule antagonists of the thyroid receptor (TR) signaling pathway - cell viability counter screen (AID 743064). Note: nearly all actives have a fitted effect of over 50% in size. Note: potency is the fitted concentration of half-maximal effect. Summed up: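 Counter screen for cytotoxicity: compound plus T3 (1 nM final) on GH3.TRE-Luc cells, 23.5 h at 37 °C, then fluorescence viability readout with CellTiter-Fluor.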
In general terms: Quantitative high-throughput screening tests each substance at several concentrations.

Assay [2] has as its target Estrogen receptor (Homo sapiens) (UniProt P03372). Kind of assay: qHTS assay to identify small molecule antagonists of the estrogen receptor alpha (ER-alpha) signaling pathway (AID 743069; active = well fitted curve in the direction sought with a large enough effect in the signal ratio in the repeat runs, not every such curve was filed as active; the % refers to the signal ratio). Summed up: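 Reporter cells (ER-alpha-bla, HEK293 background) are conditioned overnight in stripped-serum medium (2% charcoal-stripped FBS). Compound and 17beta-estradiol exposure runs 18 hr at 37C, 5% CO2.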

Assay [3] is described as follows: qHTS assay to identify small molecule antagonists of the estrogen receptor alpha (ER-alpha) signaling pathway - cell viability counter screen (AID 743074; calls by dose curve;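 note: HEK293 cells carrying ER-alpha-UAS-bla reporter stimulated with 17beta-estradiol; nearly all actives have a fitted effect of over 45% in size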).
In assay [4] the target is Estrogen receptor (Homo sapiens) (UniProt P03372). Kind of assay: qHTS assay to identify small molecule agonists of the estrogen receptor alpha (ER-alpha) signaling pathway (AID 743075; calls by dose curve;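 note: HEK293 GripTite cells with ER-alpha and UAS-driven beta-lactamase reporter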).
Chain of Estrogen receptor (Homo sapiens) (P03372 whole entry, looked up): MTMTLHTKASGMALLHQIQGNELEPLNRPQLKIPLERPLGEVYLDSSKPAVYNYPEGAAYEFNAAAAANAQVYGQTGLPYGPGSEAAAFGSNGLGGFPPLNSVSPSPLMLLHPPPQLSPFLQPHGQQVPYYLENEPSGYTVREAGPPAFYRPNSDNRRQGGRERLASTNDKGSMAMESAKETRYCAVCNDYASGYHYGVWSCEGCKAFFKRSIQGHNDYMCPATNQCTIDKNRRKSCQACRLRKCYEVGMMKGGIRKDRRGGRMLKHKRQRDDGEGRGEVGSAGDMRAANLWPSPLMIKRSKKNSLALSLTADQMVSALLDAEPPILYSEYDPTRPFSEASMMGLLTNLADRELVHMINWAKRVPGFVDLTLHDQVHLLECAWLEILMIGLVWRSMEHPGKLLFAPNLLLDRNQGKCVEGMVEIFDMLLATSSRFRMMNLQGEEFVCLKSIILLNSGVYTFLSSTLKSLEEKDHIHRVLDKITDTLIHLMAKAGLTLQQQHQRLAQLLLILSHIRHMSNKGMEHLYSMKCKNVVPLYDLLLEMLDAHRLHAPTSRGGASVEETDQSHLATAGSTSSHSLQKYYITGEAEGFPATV
Assay [5] has the same target. The experiment in a line: qHTS assay to identify small molecule agonists of the estrogen receptor alpha (ER-alpha) signaling pathway using the BG1 cell line (AID 743079). Note: nearly all actives have a fitted effect of over 20% in size.
The nature of assay [6]: qHTS assay to identify small molecule antagonists of the estrogen receptor alpha (ER-alpha) signaling pathway using the BG1 cell line (AID 743080; calls by dose curve;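 note: BG1 cells stimulated with 17beta-estradiol alongside compound; series mostly up to about 70 µM; nearly all actives have a fitted effect of over 25% in size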). A digest of the protocol:
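After 5 days in phenol-red-free 10% charcoal-stripped FBS medium, BG1-Luc-4E2 cells were seeded, left 24 h at 37 C, co-treated with compounds and 17beta-estradiol for 21.5 h, then assayed for viability and luciferase.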

Assay [7] is described as follows: qHTS assay to identify small molecule antagonists of the estrogen receptor alpha (ER-alpha) signaling pathway using the BG1 cell line - cell viability counter screen (AID 743081). For activity change, negative = cytotoxicity: series mostly up to about 70 µM.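 Note: compound given together with 17beta-estradiol as the ER stimulus; nearly all actives have a fitted effect of over 45% in size.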 Note: potency is the fitted concentration of half-maximal effect.
Assay [8] can be described thus: qHTS assay to identify small molecule antagonists of the thyroid receptor (TR) signaling pathway (AID 743065). Note: series mostly up to about 70 µM; nearly all actives have a fitted effect of over 55% in size. A digest of the protocol: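 GH3.TRE-Luc rat pituitary cells (two TREs driving luciferase) were dosed with compound, then stimulated with 1 nM T3 (final) for 23.5 h at 37 C. ONE-Glo luminescence was the read-out, with CellTiter-Fluor fluorescence as the cytotoxicity counter-screen.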

For assay [9], the system named is thyroid hormone receptor (rat, GH3 cells). The experiment in a line: qHTS assay to identify small molecule agonists of the thyroid receptor (TR) signaling pathway (AID 743066; calls by dose curve; note: potency is the fitted concentration of half-maximal effect).
In the next assay the target is Aromatase (Homo sapiens) (UniProt P11511). Kind of assay: qHTS assay to identify aromatase inhibitors (AID 743083). For activity, negative = inhibition: series mostly up to about 70 µM. Note: nearly all actives have a fitted effect of over 55% in size. Note: potency is the fitted concentration of half-maximal effect.
Chain of Aromatase (Homo sapiens) (P11511 whole entry, looked up): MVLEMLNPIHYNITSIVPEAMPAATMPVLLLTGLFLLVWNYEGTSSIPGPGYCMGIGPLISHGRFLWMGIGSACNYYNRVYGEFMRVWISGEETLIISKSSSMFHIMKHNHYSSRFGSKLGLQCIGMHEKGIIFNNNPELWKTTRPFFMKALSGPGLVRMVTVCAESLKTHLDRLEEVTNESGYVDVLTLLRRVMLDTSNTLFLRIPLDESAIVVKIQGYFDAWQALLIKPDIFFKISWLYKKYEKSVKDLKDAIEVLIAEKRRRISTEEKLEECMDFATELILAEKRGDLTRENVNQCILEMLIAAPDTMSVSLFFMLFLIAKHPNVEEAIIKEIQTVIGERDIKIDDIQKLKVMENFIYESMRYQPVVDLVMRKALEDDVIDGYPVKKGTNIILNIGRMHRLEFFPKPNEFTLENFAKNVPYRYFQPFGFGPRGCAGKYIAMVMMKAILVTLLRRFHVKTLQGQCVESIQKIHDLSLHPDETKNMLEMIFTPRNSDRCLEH
% is set by controls: 0 for no effect and ±100 for the full control effect.

For the molecule `CN1C[C@H]2c3ccccc3Oc3ccc(Cl)cc3[C@@H]2C1`, the Potency in assay [1] is 15 µM (active). For the same molecule, the Potency entry in assay [2], in assay [3], in assay [4], in assay [5], in assay [6] and in assay [7] was “inactive” throughout.
Take `Cc1c(N)cccc1[N+](=O)[O-]`: the Potency result in [8], in assay [9], in assay [2], in assay [3], in assay [4] and in assay [6] was “inactive” throughout. In addition, the Potency entry in assay [7] is “inactive”.
For the molecule `CCC(C)c1cc(C(C)(C)C)c(O)c(C(C)(C)C)c1` (stereo not given), the Potency entry in assay [1], in assay [3] and in assay [7] was “inactive” throughout. In addition, the Potency in [9] was 10.7 µM (active).
With `Cc1ccc(N=Nc2c(O)c(C(=O)O)cc3ccccc23)c(S(=O)(=O)O)c1`, the Potency is 26.5 µM (active) in assay [1] and 16.7 µM (active) in [7]. In addition, the Potency entry (in assay [9]; in assay [3]; in the assay with Aromatase (Homo sapiens)) was “inactive” in each case.
For the molecule `COc1cccc(N(C)C(=S)Oc2ccc3c(c2)CCCC3)n1`, the Potency result (in assay [1]; in [9]; in assay [4]; in assay [7]; in the assay with Aromatase (Homo sapiens)) was “inactive” throughout.
`CCN(CC)CCOC(=O)C(c1ccccc1)C1CCCCC1` (stereo not given): the Potency in assay [1] was 26.6 µM (active). The Potency result in assay [2], in assay [3], in [4], in assay [5], in assay [6] and in assay [7] was “inactive” each time. The Potency result with Aromatase (Homo sapiens) is “inactive”.
On to `CN(C)c1ccc(/C=C/c2ccc([N+](=O)[O-])cc2)cc1`, for which the activity change, negative = cytotoxic in [1] was 14.3% [at 8.44 µM]. In addition, the activity, negative = cytotoxicity in [3] was -15.2% [at 6.72 µM]. The activity change, negative = cytotoxicity in assay [7] is 18.2% [at 8.47 µM]. Also, the activity, negative = inhibition in the assay with Aromatase (Homo sapiens) was 68.2% [at 8.47 µM].
With `O=CC1CC=CCC1` (stereo not given), the Potency entry in assay [8], in [9], in [2], in [3], in assay [4] and in assay [5] was “inactive” throughout. Moreover, the Potency entry (in assay [6]; in [7]; with Aromatase (Homo sapiens)) was “inactive” in each case.
Take `CCOC(=O)C1=C[C@]2(CC)CCCN3CCc4c(n1c1ccccc41)[C@@H]32`: the Potency in assay [1] was 9.44 µM (active). Besides, the Potency entry in assay [2], in assay [3], in assay [4], in assay [5], in assay [6] and in [7] was “inactive” throughout. For the same molecule, in the assay with Aromatase (Homo sapiens), the Potency result is “inactive”.
For the molecule `C#Cc1cccc(Nc2ncnc3cc(OCCOC)c(OCCOC)cc23)c1`, the Potency result in assay [1], in assay [9], in assay [4], in assay [5] and in assay [6] was “inactive” throughout. Besides, the Potency in the assay with Aromatase (Homo sapiens) is 18.8 µM (active).
Take `CCCCC(CC)COC(=O)COc1ccc(Cl)cc1Cl` (stereo not given): the Potency entry in assay [8], in [9], in [2], in assay [3], in [4] and in assay [5] was “inactive” throughout. Moreover, the Potency entry (in assay [6]; in assay [7]; in the assay with Aromatase (Homo sapiens)) was “inactive” in each case.
For `COc1cc(Cl)c(OC)cc1N`, the Potency result (in [1]; in assay [7]; with Aromatase (Homo sapiens)) was “inactive” throughout.
Consider `CC1=CC=C(C(C)C)CC1`, for which the Potency result in [1], in assay [2], in [3], in assay [4], in [5] and in [6] was “inactive” in each case. In addition, the Potency result (in assay [7]; with Aromatase (Homo sapiens)) was “inactive” throughout.
As to `CO[C@@H]1[C@H](OC(=O)/C=C/C=C/C=C/C=C/C(=O)O)CC[C@]2(CO2)[C@H]1[C@@]1(C)O[C@@H]1CC=C(C)C`, the Potency result in assay [1], in assay [9], in assay [3], in [4], in assay [5] and in assay [6] was “inactive” each time. Besides, the Potency entry (in assay [7]; with Aromatase (Homo sapiens)) was “inactive” throughout.
Regarding `NCc1ccccc1Sc1ccccc1CO`, the Potency entry in [8], in [9], in assay [2], in [3], in [4] and in assay [5] was “inactive” in each case. Moreover, the Potency entry (in assay [6]; in assay [7]; in the assay with Aromatase (Homo sapiens)) was “inactive” throughout.
For `CCN(CC)c1ccc2c(-c3ccccc3C(=O)O)c3ccc(=[N+](CC)CC)cc-3oc2c1`, the Potency in assay [1] is 5.45 µM (active); in [7], 9.69 µM (active). For the same molecule, the Potency result in [3], in [4] and in assay [6] was “inactive” throughout.
